Eight molecules from PubChem BioAssay can be followed below.

Assay [1] relates to Wnt5a (protein binding on small-molecule microarray). Nature of the assay: Wnt5a binders on small-molecule microarray, primary screen, biophysical, 635/667 nm fluorescence (AID 1142).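 Also: fluorescence read at 667 nm with signal to noise per printed feature.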 The conditions noted are these: 635 nm fluorescence, higher = more signal.
Assay [2] is described as follows: cell viability in Huh7 cells, primary screen, cytotoxicity control for HCV replication inhibitor project, CellTiter-Glo luminescence, basal, 48 h (AID 1143).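 Also: Huh7 hepatoma cells carrying a hepatitis C replication reporter with no stimulus; test concentration not given here.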 The conditions noted are these: Huh7 HCV replicon, higher = more signal, called active from +8 up or from −8 down.
Assay [3] in a line: P. aeruginosa biofilm formation inhibitors, primary screen, PAO1 strain, BacTiter-Glo luminescence, LB-PBS (AID 1144). The note with it: 12 h, higher = more signal.
Assay [4] in a line: CREB reporter modulators without forskolin, primary screen, cell-based, PC12, CRE-LacZ reporter, unstimulated (AID 1145). The conditions noted are these: no forskolin, luminescence, 4.5 h, higher = more signal, called active from +8 up or from −8 down.
Assay [5] is described as follows: CREB reporter modulators under forskolin, primary screen, cell-based, PC12, CRE-LacZ reporter, forskolin-stimulated (AID 1146).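 Also: PC12 cells with 6xCRE LacZ reporter stimulated by forskolin 10 µM; beta-galactosidase reporter signal reflecting CREB driven transcription.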 The conditions noted are these: luminescence, 4.5 h, higher = more signal, called active from +8 up or from −8 down.
The target in assay [6] is Streptavidin (Streptomyces avidinii) (UniProt P22629). In words: streptavidin binders on small-molecule microarray, primary screen, artefact control for SMM compound annotation, biophysical, 635/667 nm fluorescence (AID 1147).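 Also: signal reflects streptavidin binding to arrayed compounds as a control protein.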 The note with it: streptavidin binding, higher = more signal.
Assay [7] can be described thus: small-molecule binders of probe aInhba, primary screen, biochemical, small-molecule microarray, 635/667 nm fluorescence (AID 1148).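 Also: score merges 667nm spot fluorescence with signal-to-noise for antibody binding to printed compounds.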 The note with it: higher = more signal.
Assay [8] concerns the target Torsin-1A (Homo sapiens) (UniProt O14656). In words: torsin A binders from cell lysate, primary screen, small-molecule microarray, wild-type, 635/667 nm (AID 1149). The note with it: COS7 hTOR1A-WT lysate, 635 nm fluorescence, higher = more signal.
Assay [9] shares this target. Nature of the assay: small-molecule binders of mutant TOR1A in lysate, primary screen, cell lysate, small-molecule microarray, COS7 lysate, 635/667 nm fluorescence (AID 1150).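 Also: score pools 667 nm emission and signal to noise measuring lysate protein binding.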 The note with it: COS7 hTOR1A mutant lysate, 635 nm fluorescence, higher = more signal.
The subject of assay [10] is Sonic hedgehog protein (Shh). In words: small-molecule binders of Shh protein, primary screen, biochemical, small-molecule microarray, 635/667 nm fluorescence (AID 1151).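 Also: Shh protein binding to compounds spotted on small-molecule microarray slides; score combines spot fluorescence intensity with signal-to-noise across triplicate slides.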 The note with it: small-molecule microarray binding, 635 nm fluorescence; higher = more signal.
The nature of assay [11]: E. coli DRC41 culture turbidity changes, primary screen, E. coli filamentation inducer project, strain DRC41, OD650, 48 h (AID 1152).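 Also: E. coli MC1000 strain DRC41 lacking acrAB efflux pump and sulA.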 The conditions noted are these: E. coli DRC41 (acrAB sulA), higher = more signal, called active from +8 up or from −8 down.
Assay [12] in a line: small-molecule binders of probe aLefty1, primary screen, biochemical, small-molecule microarray, 635/667 nm fluorescence (AID 1153).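 Also: score merges spot fluorescence with signal-to-noise ratio from the scanned slide images.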 The note with it: higher = more signal.
The nature of assay [13]: PSAC antagonists in infected red cells, primary screen, cell-based, P. falciparum Indochina, OD700, 1 h (AID 1154). The note with it: P. falciparum Indochina infected RBC osmotic lysis, higher = more signal, called active from +8 up or from −8 down.
Assay [14] can be described thus: PSAC antagonists in infected red cells, primary screen, cell-based, P. falciparum Indochina, OD700, 2 h (AID 1155).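 Also: lysis reports solute entry through the parasite surface anion channel PSAC; channel blockers reduce lysis of infected cells.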 The conditions noted are these: P. falciparum Indochina infected erythrocytes, osmotic lysis OD700; higher = more signal, called active from +8 up or from −8 down.
Assay [15] in a line: osmotic lysis modulators in infected erythrocytes, primary screen, PSAC antagonist project, cell-based, P. falciparum Indochina, OD700, 3 h (AID 1156). The conditions noted are these: higher = more signal, called active from +8 up or from −8 down.
Assay [16] in a line: PSAC antagonists in infected red cells, primary screen, cell-based, P. falciparum Indochina, OD700, 18 h (AID 1157). The note with it: P. falciparum Indochina infected erythrocytes, osmotic lysis OD700, 18 h; higher = more signal, called active from +8 up or from −8 down.
A short description of assay [17]: modulators of S6 phosphorylation in cells, primary screen, cell-based, A549, cytoblot, luminescence, serum-stimulated (AID 1158).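 Also: serum-stimulated A549 lung adenocarcinoma cells; signal is phosphorylated S6 detected by cytoblot immunostaining with HRP secondary.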 The conditions noted are these: A549 phospho-S6 cytoblot, 5 h, higher = more signal.
The target of assay [18] is NADPH oxidase 2 (Homo sapiens) (UniProt P04839). Nature of the assay: NOX2-dependent H2O2 signal modulators, primary screen, NOX inhibitor project, cell-based, HEK293-NOX2, PMA-stimulated, Amplex Red fluorescence (AID 1159). Also: test concentration not given here. The conditions noted are these: 45 min, higher = more signal, called active from +8 up or from −8 down.
Assay [19] deals with NADPH oxidase 4 (Homo sapiens) (UniProt Q9NPH5). Nature of the assay: NOX4-dependent H2O2 signal modulators, primary screen, NOX inhibitor project, cell-based, HEK293-NOX4, tetracycline-induced, Amplex Red fluorescence (AID 1160). The note with it: 45 min, higher = more signal, called active from +8 up or from −8 down.
The target in assay [20] is NADPH oxidase 5 (Homo sapiens) (UniProt Q96PH1). Nature of the assay: NOX5-dependent H2O2 signal modulators, primary screen, NOX inhibitor project, cell-based, HEK293-NOX5, Amplex Red fluorescence (AID 1161). The conditions noted are these: HEK293-NOX5, ionomycin, 45 min, higher = more signal.

The source made the active and inactive calls. Unless noted, no rule for the calls is given here.

Chain of NADPH oxidase 5 (Homo sapiens) (Q96PH1 whole entry, looked up): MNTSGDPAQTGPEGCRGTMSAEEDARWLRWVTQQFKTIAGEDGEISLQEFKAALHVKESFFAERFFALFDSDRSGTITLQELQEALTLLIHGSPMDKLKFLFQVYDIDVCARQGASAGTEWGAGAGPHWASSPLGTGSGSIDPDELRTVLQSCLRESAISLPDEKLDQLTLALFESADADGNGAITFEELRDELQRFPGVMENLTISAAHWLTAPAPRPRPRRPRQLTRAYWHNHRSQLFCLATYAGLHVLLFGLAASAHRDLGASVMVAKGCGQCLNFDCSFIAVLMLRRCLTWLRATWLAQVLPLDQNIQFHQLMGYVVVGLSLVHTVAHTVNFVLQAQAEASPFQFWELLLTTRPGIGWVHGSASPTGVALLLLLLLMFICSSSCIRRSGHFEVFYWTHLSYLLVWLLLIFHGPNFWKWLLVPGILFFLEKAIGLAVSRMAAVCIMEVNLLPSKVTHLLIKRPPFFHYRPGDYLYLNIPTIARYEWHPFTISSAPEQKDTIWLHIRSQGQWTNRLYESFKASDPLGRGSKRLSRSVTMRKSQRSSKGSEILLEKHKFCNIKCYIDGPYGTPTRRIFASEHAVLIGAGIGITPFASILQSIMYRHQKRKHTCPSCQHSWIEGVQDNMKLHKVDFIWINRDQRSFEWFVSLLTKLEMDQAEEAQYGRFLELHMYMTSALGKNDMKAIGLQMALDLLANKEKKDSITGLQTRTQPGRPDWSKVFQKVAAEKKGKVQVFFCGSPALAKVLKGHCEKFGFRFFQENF
Chain of NADPH oxidase 4 (Homo sapiens) (Q9NPH5 whole entry, looked up): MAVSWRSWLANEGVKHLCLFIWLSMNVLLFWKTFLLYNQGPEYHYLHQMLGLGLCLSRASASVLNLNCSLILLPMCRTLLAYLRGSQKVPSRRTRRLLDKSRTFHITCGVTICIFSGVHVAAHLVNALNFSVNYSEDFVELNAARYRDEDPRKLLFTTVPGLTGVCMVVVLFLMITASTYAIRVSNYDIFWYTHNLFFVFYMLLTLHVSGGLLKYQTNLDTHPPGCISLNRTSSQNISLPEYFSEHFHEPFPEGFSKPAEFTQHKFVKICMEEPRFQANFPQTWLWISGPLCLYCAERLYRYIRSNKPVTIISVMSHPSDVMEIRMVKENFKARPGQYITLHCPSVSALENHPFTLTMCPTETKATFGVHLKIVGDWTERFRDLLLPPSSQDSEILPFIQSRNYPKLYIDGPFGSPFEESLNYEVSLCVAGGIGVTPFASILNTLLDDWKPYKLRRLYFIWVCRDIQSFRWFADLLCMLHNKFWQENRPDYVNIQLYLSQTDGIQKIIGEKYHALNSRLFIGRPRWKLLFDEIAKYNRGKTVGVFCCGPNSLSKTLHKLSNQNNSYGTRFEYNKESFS
Chain of Streptavidin (Streptomyces avidinii) (P22629 whole entry, looked up): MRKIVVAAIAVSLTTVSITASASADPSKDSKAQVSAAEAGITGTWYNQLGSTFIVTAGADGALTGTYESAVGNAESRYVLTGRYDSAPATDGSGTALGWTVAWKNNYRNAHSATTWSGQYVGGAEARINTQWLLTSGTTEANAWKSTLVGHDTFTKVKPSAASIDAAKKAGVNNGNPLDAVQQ
Chain of Torsin-1A (Homo sapiens) (O14656 whole entry, looked up): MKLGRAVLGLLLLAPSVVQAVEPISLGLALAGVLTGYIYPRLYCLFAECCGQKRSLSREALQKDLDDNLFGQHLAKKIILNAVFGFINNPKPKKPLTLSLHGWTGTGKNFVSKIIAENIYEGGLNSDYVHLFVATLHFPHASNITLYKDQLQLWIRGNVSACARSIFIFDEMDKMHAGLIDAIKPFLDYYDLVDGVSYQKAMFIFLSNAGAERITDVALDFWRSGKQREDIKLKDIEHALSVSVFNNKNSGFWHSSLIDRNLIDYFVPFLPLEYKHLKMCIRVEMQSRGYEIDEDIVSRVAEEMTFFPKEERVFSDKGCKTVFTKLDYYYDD
Chain of NADPH oxidase 2 (Homo sapiens) (P04839 whole entry, looked up): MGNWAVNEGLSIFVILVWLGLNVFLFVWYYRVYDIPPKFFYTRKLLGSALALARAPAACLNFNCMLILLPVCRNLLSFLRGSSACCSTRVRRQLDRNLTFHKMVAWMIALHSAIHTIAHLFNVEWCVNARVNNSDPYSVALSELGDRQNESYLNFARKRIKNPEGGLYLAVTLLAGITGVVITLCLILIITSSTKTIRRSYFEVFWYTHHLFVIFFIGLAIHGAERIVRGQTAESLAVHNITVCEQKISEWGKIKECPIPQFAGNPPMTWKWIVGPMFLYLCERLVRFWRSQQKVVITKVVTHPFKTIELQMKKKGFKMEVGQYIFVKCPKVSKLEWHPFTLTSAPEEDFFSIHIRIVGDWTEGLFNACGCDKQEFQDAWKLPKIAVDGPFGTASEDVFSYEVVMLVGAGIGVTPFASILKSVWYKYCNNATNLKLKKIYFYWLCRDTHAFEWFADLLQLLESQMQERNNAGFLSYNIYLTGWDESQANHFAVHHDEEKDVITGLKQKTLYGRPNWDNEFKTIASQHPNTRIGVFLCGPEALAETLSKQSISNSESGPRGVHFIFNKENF

For `CO[C@H]1O[C@H](CO)[C@@H](OC(=O)Nc2ccc(Oc3ccccc3)cc2)[C@H](OC(=O)Nc2ccc3c(c2)OCO3)[C@@H]1OC(=O)Nc1ccc2c(c1)OCO2`, the composite z-score in assay [1] came to 1.31; in [6] it was 0.894; in assay [7], 0.415; in [8] it was 0.626; in assay [9], 1.58; in assay [10], 1.66. Moreover, the composite z-score in assay [12] came out at 0.0751. Besides, the z-score in assay [2] is -2.74 (inactive); in [3], -0.168 (inactive); in assay [4] it was 0.502 (inactive); in [5], -0.917 (inactive); in assay [11] it was 0.599 (inactive); in [13], 12.3 (active). For the same molecule, the z-score is 2.93 (inactive) in assay [14]; 0.403 (inactive) in assay [15]; 1.7 (inactive) in [16]; 0.377 in [17]; 1.24 (inactive) in [18]; -0.397 (inactive) in assay [19]. The z-score in assay [20] was -0.967.

As for `C=C(C)[C@@H]1CC=C(C(O)C2C=CC3C(=O)NC(=O)C3N2Nc2ccc(Cl)cc2Cl)CC1` (stereo not given in full), the composite z-score in assay [1] is 0.287; in assay [6], 1.39; in [7], 0.099; in [8], -0.0124; in [9] it was 0.455; in assay [10], 0.393. The composite z-score in assay [12] came to 0.266. Moreover, the z-score was -1.64 (inactive) in [2]; -0.995 (inactive) in assay [3]; 0.815 (inactive) in assay [4]; -0.113 (inactive) in assay [5]; -2.9 (inactive) in assay [11]; 5.74 (inactive) in [13]. The z-score in assay [14] was 1.4 (inactive); in assay [15] it was -0.372 (inactive); in assay [16] it was 1.61 (inactive); in assay [17] it was -1.02; in [18], -2.38 (inactive); in assay [19], -6.41 (inactive). The same molecule came in with a z-score in [20] of -3.51.

As for `O=C(O)[C@H]1C[C@H]2C(=O)N3CCC[C@H]3C(=O)N2[C@H]1c1ccc(O)cc1`, the composite z-score is -0.32 in assay [1]; -1.29 in assay [6]; -0.122 in assay [7]; 0.244 in assay [8]; 0.109 in assay [9]; 0.0164 in [10]. The composite z-score in assay [12] is -0.121. In addition, the z-score in assay [2] is -0.44 (inactive); in assay [3], -0.0598 (inactive); in assay [4], -0.122 (inactive); in assay [5], -0.233 (inactive); in assay [11] it was 0.852 (inactive); in assay [13] it was 1.9 (inactive). The z-score is 0.0196 (inactive) in assay [14]; -6.59 (inactive) in assay [15]; 0.104 (inactive) in [16]; -0.275 in assay [17]; 0.583 (inactive) in [18]; 0.16 (inactive) in assay [19]. Also, the z-score in [20] was 0.932.

As to `CC(=O)Nc1cc(Br)ccc1C(=O)NCc1ccccc1`, the composite z-score is -0.0375 in [1]; 0.725 in assay [6]; -0.0963 in [7]; -0.0164 in assay [8]; -0.0323 in assay [9]; -0.24 in [10]. This molecule also showed a composite z-score in assay [12] of -0.0929. Also, the z-score is -0.798 (inactive) in assay [2]; 0.0338 (inactive) in assay [3]; -0.348 (inactive) in assay [4]; -1.14 (inactive) in assay [5]; -0.813 (inactive) in [11]; 3.88 (inactive) in [13]. Moreover, the z-score is 0.423 (inactive) in [14]; 0.0319 (inactive) in assay [15]; 0.229 (inactive) in [16]; -0.283 in [17]; -0.714 (inactive) in [18]; -0.427 (inactive) in assay [19]. In assay [20], this molecule yielded a z-score of -0.393.

Take `COc1cc(CO)cc(I)c1O[C@H]1C=C(C(=O)NCCO)C[C@@H](NC[C@@H]2CCCO2)[C@@H]1O`: the composite z-score in [1] is -0.11; in assay [6], -0.442; in assay [7] it was -0.135; in assay [8], 0.761; in [9], 0.127; in assay [10], 1.07. Besides, in assay [12], the composite z-score was -0.0075. The z-score was 0.102 (inactive) in assay [2]; -0.69 (inactive) in [3]; 1.77 (inactive) in assay [4]; -0.809 (inactive) in assay [5]; 2.35 (inactive) in assay [11]; 3.81 (inactive) in assay [13]. In addition, the z-score was 0.585 (inactive) in assay [14]; 1.4 (inactive) in assay [15]; 0.303 (inactive) in assay [16]; 0.687 in [17]; -0.144 (inactive) in assay [18]; 0.492 (inactive) in assay [19]. For the same molecule, in assay [20], the z-score is -0.0544.

Regarding `Cc1ccc([C@H]2C(C(=O)O)=CCN2S(=O)(=O)c2ccc(C)cc2)cc1`, the composite z-score in assay [1] was -0.171; in [6], 0.468; in assay [7] it was 0.0108; in assay [8], 0.593; in assay [9], 0.435; in assay [10], 0.0688. In [12], this molecule returned a composite z-score of -0.0308. Besides, the z-score in assay [2] is -0.849 (inactive); in assay [3] it was 0.668 (inactive); in assay [4], -0.48 (inactive); in [5] it was -0.119 (inactive); in assay [11], -0.813 (inactive); in [13], 1.48 (inactive). The z-score is 0.495 (inactive) in assay [14]; 0.164 (inactive) in [15]; 0.291 (inactive) in [16]; -0.579 in assay [17]; 0.441 (inactive) in assay [18]; -0.84 (inactive) in [19]. This molecule came in with a z-score in assay [20] of -1.62.

As for `C#CCOc1ccc(C[C@@H](C(=O)OC)N(CC#C)[C@@H](/C=C/C2CC2)[C@H](O)Cc2ccccc2)cc1`, the composite z-score in [1] is -0.589; in [6], -0.57; in [7] it was -0.183; in assay [8], -1.18; in [9], -0.489; in assay [10], -0.34. The molecule also registered a composite z-score in [12] of -0.101. The z-score in assay [2] was -2.59 (inactive); in assay [3] it was 0.803 (inactive); in assay [4], 14.9 (active); in assay [5], 1 (inactive); in [11], -1.04 (inactive); in [13], 1.7 (inactive). For the same molecule, the z-score in assay [14] was 0.135 (inactive); in assay [15] it was -0.173 (inactive); in assay [16], -0.111 (inactive); in assay [17] it was -0.138; in assay [18], -0.0591 (inactive); in [19] it was 0.763 (inactive). For the same molecule, the z-score in assay [20] was -0.732.

For the molecule `O=C1C2C=CC(C(O)c3ccc(F)cc3)N(Nc3ccc([N+](=O)[O-])cc3)C2C(=O)N1c1ccccc1` (stereo not given), the composite z-score in [1] was 0.241; in assay [6] it was 1.39; in assay [7], 0.0487; in assay [8], -0.232; in assay [9], 0.187; in [10], -0.241. The molecule further displayed a composite z-score in assay [12] of 0.129. In addition, the z-score in assay [2] is -0.0129 (inactive); in [3] it was -0.615 (inactive); in assay [4], -0.415 (inactive); in assay [5], 0.15 (inactive); in assay [11] it was -1.01 (inactive); in [13], 19.7 (active). Moreover, the z-score is 3.8 (inactive) in assay [14]; 0.721 (inactive) in [15]; 1.22 (inactive) in assay [16]; -0.454 in assay [17]; -0.95 (inactive) in assay [18]; -2.96 (inactive) in [19]. The z-score in assay [20] was -1.91.
